Assay results: PubChem BioAssay AID588674 (Broad Institute, 2011)
The whole screen tested about 360,000 compounds, of which about 1,800 (0.5%) were called active. This excerpt belongs to a sample that is enriched for actives. Values without a mark were called inactive.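 Rule for the calls: active = mean inhibition of at least 75% with every replicate also reaching 75%; inconclusive = mean inhibition at least 75% but some replicate below; inactive = mean inhibition below 75%.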

Experiment: reduction of Shn3 3'UTR firefly luciferase signal, primary screen, Schnurri-3 inhibitor project, cell-based, Clone20 osteoblasts, set 2 (AID 588674);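 note: 0% = median of neutral control wells and 100% = pilot-screen positive control compound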
Details: Clone20 osteoblast Shn3 3'UTR firefly luciferase, 24 h; at 12.5 µM; hits give high values

Structure (SMILES)	inhibition
CN1C2CCC1CC(NC(=O)c1ccc([N+](=O)[O-])cc1)C2 (stereo not given)	-1.34%
CCCCCCCCCCOC(=O)Cn1c(COc2ccc(C)cc2)[n+](C)c2ccccc21	94.3% (active)
CC(=O)Nc1ccc(NC(=O)CC2CCCC2)cc1	-25.4%
Cc1nnc(N/N=C/c2ccccn2)[nH]c1=O	90.6% (active)
CCOc1ccc(C(CCc2ccccc2)NC(=O)c2ccc(OC)c(OC)c2)cc1OCC (stereo not given)	20%
CC1(C(=O)NS(=O)(=O)c2cccc(OC(F)F)c2)CCN1C(=O)C1CC1 (stereo not given)	-7.16%
COc1ccc(/C=C/C(=O)c2c(O)cc(OC)cc2OC)cc1	-43.5%
O=C(C=CC(=O)Nc1ccc(F)cc1F)Nc1ccc(F)cc1F	12.7%
COc1ccc(C(C#N)=C2C=CC(=NO)c3ccccc32)cc1	18.4%
COc1ccc(-c2cc(C(F)(F)F)n3nc(C(=O)N4CCOCC4)c(Cl)c3n2)cc1	6.42%
COc1cc(C(O)c2nc(-c3cccc(C(=O)O)c3)cs2)ccc1F (stereo not given)	-16.5%
O=c1cc(CN2CCCCCCC2)c2c(ccc3ccccc32)o1	21.3%
C=CCn1c(Oc2ccc(C(=O)OC)cc2)nc2c1c(=O)n(C)c(=O)n2C	21%
NC(c1csc(NC(=O)Nc2cccc(C(F)(F)F)c2)n1)C1CCCCC1 (stereo not given)	92% (active)
CCOC(=O)c1cnc(-n2nc(C)cc2C)nc1NNc1cc(C)nc(-c2ccccc2)n1	92.1% (active)
CC1CC(NC(=S)N(C)C)CC(C)(C)C1 (stereo not given)	-11.6%
O=C(O)c1[nH]c2ccccc2c1C(c1cccc(O)c1)c1c(C(=O)O)[nH]c2ccccc12	0.858%
NC(=O)C1CCN(Cc2nc3c(Br)cc(Br)cc3c(=O)[nH]2)CC1	9.29%
OCc1n[nH]c(CO)n1	-14.1%
CCOC(=O)c1cnc2nc(SCc3ccccc3Cl)[nH]n2c1=O	-11.4%
O=C(CSc1nnnn1-c1ccccc1)NCc1ccco1	4.12%
COc1ccc(C(=O)NC2CCCc3c2cnn3-c2cccc(C)c2C)c(OC)n1 (stereo not given)	84.1%
CCCOc1ccc(F)cc1-c1cc(C(=O)Nc2ccc(F)cc2)[nH]n1	20%
N#Cc1c(-c2ccc(F)cc2)cc(C2CC2)nc1SCC(=O)c1cccs1	-3.6%
COc1ccc(-c2ccc(Nc3ccc(S(=O)(=O)N4CCCC4)cc3)nn2)cc1OC	91.7% (active)
